# Assay results as given in PubChem BioAssay AID588742 (Southern Research Specialized Biocontainment Screening …, 2011).
# Hit rate of the full screen: of about 1,800 compounds, about 410 (23%) were called active. A selection follows. Results with a measured potency or affinity are listed apart. Values without a mark were called inactive. How the calls were made is not given here.
# Experiment: Vero cell cytotoxicity, cytotoxicity control for flavivirus capping enzyme inhibitors (AID 588742)
# Details: Vero cells viability, cytotoxicity counter-screen; series mostly up to 40 µM; viability: at the top concentration
row,SMILES,viability
1,Cc1ccc(C2c3sc(=O)[nH]c3SC3C(=O)NC(=O)C32)cc1 (stereo unspecified),98.6%
2,COc1cccc(/C=C2\SC(=S)N(NS(=O)(=O)c3ccc(C)cc3)C2=O)c1OC,86.8%
3,CC1(C)CC(=O)C(C(c2ccc(Br)cc2)C2C(=O)CC(C)(C)CC2=O)C(=O)C1,96.5%
4,CC1=NN(Cc2ccccc2)C(=O)C1C(c1ccccc1)C(C#N)C#N (stereo unspecified),88.9%
5,CCOc1ccccc1NC(=O)CN1C(=O)COc2ccc(S(=O)(=O)N3CCOCC3)cc21,101%
6,Cc1cc(OCC(=O)NC2CCN(Cc3ccccc3)CC2)c2c(C)c(C)c(=O)oc2c1,101%
7,O=C1/C(=C/c2ccc(C(=O)O)cc2)CCC/C1=C\c1ccc(C(=O)O)cc1,114%
8,O=C1ON=C(c2cccc([N+](=O)[O-])c2)/C1=C/c1ccc(O)cc1,80.4%
9,O=C(O)c1cccc(N2C(=O)C=CC2=O)c1,107%
10,Cc1ccc([C@H]2C(C(=O)O)=CC[C@@H](c3ccc(Cl)c(Cl)c3)N2S(=O)(=O)c2ccc(C)cc2)cc1,84.2%
11,O=C(COc1ccccc1/C=C\c1[nH]c(=O)[nH]c(=O)c1[N+](=O)[O-])Nc1ccccc1,109%
12,CCOC(=O)CC1=NN(c2ccccc2)C(=O)/C1=C\c1ccc(OC)cc1OC,94.6%
13,CCOC(=O)c1c2c(c(=S)n(-c3ccccc3)c1N)CCC2,82.2%
14,O=S(=O)(Nc1nc(-c2sccc2Cl)cs1)c1cc(Cl)ccc1Cl,99.7%
15,Fc1cccc(Cl)c1CNc1ccc(N2CCCC2)cc1,84.4%
16,CCN1C(=NCc2ccccc2)N[C@@H](c2ccccc2)[C@H](C(=O)OC)[C@H]1C,97.6%
17,O=C(Cc1ccc(Br)cc1)Nc1ccc2[nH]ncc2c1,90.6%
18,CN(CCO)c1cc(Sc2nc3ccccc3s2)c2nonc2c1[N+](=O)[O-],98.6%
19,O=c1cc(-c2ccccc2)[nH]c2[nH]n(-c3ccccc3)c(=O)c12,97%
20,O=C(O)c1ccc(Cl)c(S(=O)(=O)Nc2ccccc2C(=O)Nc2ccc(Cl)cc2)c1,94.1%
21,Cc1ccc(C)c(S(=O)(=O)Nc2ccccc2C(=O)Nc2ccc(S(=O)(=O)Nc3ncccn3)cc2)c1,102%
22,CC(=C\c1ccccc1)/C=C1/SC(=S)N(C(C(=O)O)C(C)C)C1=O (stereo unspecified),99.2%
23,Oc1cccc(/C=N/N=C/c2cccc(O)c2O)c1O,86.5%
24,Cc1cc(C(=O)N/N=C/c2ccc(O)c(O)c2O)c(C)n1-c1ccccc1,85%
25,CCN(CC)S(=O)(=O)c1cccc(C(=O)N/N=C/c2ccc(O)c(O)c2O)c1,99.8%
26,Oc1ccc(/C=N/N2CCCCC2)c(O)c1O,96%

row,SMILES,viability
1,O=C1N=c2ccccc2=C1c1sc(=S)n(NC(=O)c2cccc(O)c2)c1O,99.3%
2,CC1=NN(c2ccc(C)cc2C)C(=O)C1C(c1ccccc1)C1C(=O)N(c2ccc(C)cc2C)N=C1C (stereo unspecified),92.2%
3,O=C(O)c1ccccc1-c1ccccc1C(=O)Nc1ccc2c(c1)oc(=O)c1ccccc12,108%
4,Cc1cc(C)c(C(=O)COc2cccnc2[N+](=O)[O-])cc1C,99%
5,COc1ccc(/C=N/NC(=O)c2nn(-c3ccccc3)c(=O)c3c(N)scc23)cc1,94%
6,Nc1scc2c(C(=O)N/N=C/c3ccc(Cl)cc3)nn(-c3ccccc3)c(=O)c12,94%
7,Cc1[nH]c(=O)c(C#N)c(C)c1CCC(=O)Nc1cc(S(C)(=O)=O)ccc1Cl,105%
8,N#Cc1c([N+](=O)[O-])cc([N+](=O)[O-])cc1S(=O)(=O)Cc1ccccc1,96.8%
9,CSc1nc(SCC(=O)O)c2sc3nc(-c4ccccc4)c4c(c3c2n1)CCC4,95.7%
10,CCCS(=O)(=O)c1nc(S(=O)(=O)c2ccc(C)cc2)c(N2CCC(O)CC2)s1,103%
11,O=C(O)c1cccc2c1C(=O)c1ccc(-c3ccc(F)cc3OCc3ccccc3)cc1S2(=O)=O,109%
12,Cc1nc(N2C(=O)C(=O)/C(=C(/O)c3ccccc3)C2c2ccco2)sc1C (stereo unspecified),85%
13,C=CCOc1ccc(/C=C2/C(=O)ON=C2C)cc1OCC,102%
14,CCCOc1ccc(/C=C2/C(=O)ON=C2C)cc1OCC,105%
15,CCc1cc(=O)oc2cc(OCC(=O)NCCCn3ccnc3)c(Cl)cc12,98.5%
16,CC1(C)CC(=O)C(=Cc2cn(CCC#N)nc2-c2ccc(F)cc2)C(=O)C1,105%
17,CCOc1cc(/C=C2\NC(=O)NC2=O)cc([N+](=O)[O-])c1O,112%
18,COc1ccc(NC(=O)Nc2c(O)ccc3ccccc23)cc1,94.1%
19,COc1ccccc1NC(=O)NNC(=O)c1cc2ccccc2cc1O,84.9%
20,COc1ccc2c(c1)Cc1cc(NC(=O)c3ccccc3-c3ccccc3C(=O)O)ccc1-2,95.3%
21,O=C(NCCCl)NNC(=O)c1cc2ccccc2cc1O,94.7%
22,O=C1c2ccccc2C(O)(c2ccccc2)N1c1ccc([N+](=O)[O-])cc1Cl (stereo unspecified),90.8%
23,CCC1(C)Cc2c(sc3[nH]c(=O)[nH]c(=O)c23)CS1 (stereo unspecified),104%
24,CC1(C)Cc2c(sc3nc4n(-c5ccccc5)c(=O)c(CCC(=O)O)nn4c(=O)c23)CO1,108%
25,CCOc1cc(/C=N/N=C2/NC(=O)C(CC(=O)O)S2)ccc1OCc1ccccc1Cl (stereo unspecified),100%
26,COc1ccccc1N1CCN(/N=C/c2cccc(OC)c2O)CC1,99.3%

row,SMILES,viability
1,CCOc1ccccc1CNc1ccc(O)cc1,96.2%
2,Oc1ccc(NCc2ccccc2OCc2ccccc2F)cc1,97.6%
3,COc1ccc(/C=c2\sc3nc(=O)c(C)nn3c2=O)c(OC)c1,100%
4,C=CCOC(=O)C1=C(C)N=c2s/c(=C3\C(=O)N(CC(=O)O)c4ccccc43)c(=O)n2C1c1ccc(OC)cc1 (stereo unspecified),105%
5,COC(=O)C1=CN(c2cccc(C)c2)C=C(C(=O)OC)C1c1cc(OC)c(O)c([N+](=O)[O-])c1,96.7%
6,CCOC(=O)c1c(/N=C/c2cccc([N+](=O)[O-])c2O)sc(C)c1C,105%
7,Cc1ccc(S(=O)(=O)Nn2c(C)ccc2C)cc1,97.7%
8,Cc1ccc(C(c2c(O)nc3n(c2=O)CCS3)c2c(O)nc3n(c2=O)CCS3)cc1,97.4%
9,NS(=O)(=O)c1ccc(N=Nc2c(O)c(C(=O)O)cc3ccccc23)cc1,117%
10,CC(=O)N1c2ccc(S(=O)(=O)N(C)CC(=O)NCc3ccc(C)cc3)cc2CC1C (stereo unspecified),89.4%
11,COc1cc(/C=C/c2[nH]c(=O)[nH]c(=O)c2[N+](=O)[O-])cc([N+](=O)[O-])c1O,92.2%
12,CCCOc1ccc(C(=O)N/N=C/c2ccc(-c3ccc(S(=O)(=O)Nc4ncccn4)cc3)o2)cc1,97.5%
13,O=C(/C=C/Nc1ccc(S(=O)(=O)Nc2ncccn2)cc1)c1cccs1,106%
14,O=C1NN(c2ccccc2)C(=O)/C1=C/c1ccc(-c2ccc(C(=O)O)cc2)o1,108%
15,Nc1nc2ncc(C(=O)c3cc(Cl)cc(Cl)c3O)cc2s1,95.3%
16,C=CCn1c(=O)c(CCC(=O)Nc2ccc(N3CCOCC3)cc2)nc2cc(C(F)(F)F)ccc21,90.6%
17,CC1(OC(=O)c2ccco2)C(=O)C=C2C=C(C3CC3)OC=C2C1=O (stereo unspecified),96.2%
18,C/C(=N/NC(=O)c1cc(O)c(O)c(O)c1)c1ccc([N+](=O)[O-])cc1,99.6%
19,O=C(CCC1CCCC1)NNC(=O)c1cc2ccccc2cc1O,87.1%
20,O=C(NC1CCCCC1)c1cc2ccccc2cc1O,94.5%
21,Cc1cc(C)c2nc(N3C(=O)C(O)=C(C(=O)c4ccco4)C3c3ccc(O)cc3)sc2c1 (stereo unspecified),96.7%
22,O=C(CNS(=O)(=O)c1ccc2ccccc2c1)OCC(=O)c1ccc(Br)s1,93.8%
23,O=C(c1ccccc1)c1ccc(OCC(O)CN2CCN(S(=O)(=O)N3CCCCC3)CC2)cc1 (stereo unspecified),87.1%
24,CC(C)c1ccc(Nc2ccc(C(=O)O)cc2[N+](=O)[O-])cc1,101%
25,CCc1nnc(N/N=C/c2ccc(N3CCC(C)CC3)c([N+](=O)[O-])c2)n1N,89.8%
26,COc1ccc(C2CC(c3ccccc3)=NN2c2ccc(Cl)c(C(=O)O)c2)cc1 (stereo unspecified),91.2%

row,SMILES,viability
1,O=C(CCN1C(=O)/C(=C\C=C\c2ccccc2)SC1=S)Nc1ccccc1C(=O)O,95.4%
2,O=C1CCC/C(=N/Nc2ccc(Cl)cc2)C1,89.1%
3,COc1cc(C2C(C#N)=C(N)OC3=C2C(=O)CC(C)(C)C3)c([N+](=O)[O-])cc1OC (stereo unspecified),108%
4,COc1ccc2c([N+](=O)[O-])c(Cl)[nH]c2c1,104%
5,Cc1[nH]c2ccccc2c1C1=CC(=O)C=CC1=O,89.9%
6,CC(=O)N1CCN(c2ccc(NCc3ccc(Br)o3)cc2)CC1,106%
7,Cc1nc2nc(-c3cccs3)cn2nc1C,95.6%
8,CCCCCCCC1=NN(c2ccc(S(=O)(=O)O)cc2)C(=O)C1N=O (stereo unspecified),100%
9,COC(=O)c1ccc(N2NC(=O)/C(=C/c3ccc(OC)c(OC)c3)C2=O)cc1,98.2%
10,O=C1NN(c2ccccc2)C(=O)/C1=C\c1cccc(OC(=O)c2cccs2)c1,103%
11,CN=c1scc(C)n1/N=C/c1ccc(O)c(O)c1O,95.4%
12,COCCNC(=O)Nc1ccc2nc(-c3ccco3)c(-c3ccco3)nc2c1,102%
13,Oc1ccc(/C=N/N2CCOCC2)c(O)c1O,102%
14,Cc1nc2ccccc2c(=O)n1/N=C/c1ccc(O)c(O)c1O,99.3%
15,Cc1cccc(N/N=C/c2ccc(O)c(O)c2O)c1,103%
16,C#CCOc1ccc(/C=C2/C(=O)ON=C2C)cc1Cl,98.1%
17,O=C1CCNc2cc3ccccc3cc21,83.9%
18,COc1ccc(C2C(C#N)=C(N)Oc3c2c(C)nn3-c2ccccc2)cc1Cn1nc(C)c([N+](=O)[O-])c1C (stereo unspecified),94.7%
19,O=c1[nH]n2c(=O)c3c([nH]c2c1N=Nc1cccc(C(F)(F)F)c1)CCCC3,101% [at 20 µM]
20,O=c1oc2ccccc2c(O)c1/C=C1\C=Nc2ccccc21,91.5%
21,CCOc1ccc(N2C(=O)C(Cl)=C(N3CCOCC3)C2=O)cc1,98.1%
22,COC(=O)c1c(C)c2c(C)cc3ccccn3c-2c1C(=O)OC,101%
23,Cc1c(CCC(=O)O)c(=O)oc2c(C)c(OCc3cc4c(cc3Cl)OCO4)ccc12,94.4%
